Screens from PubChem BioAssay.
FLuc modulator: counter-screen for miR-21 project: firefly luciferase inhibitors or activators; P08659; purified FLuc, Km substrates, luminescence inhibition; Potency, µM (series often up to 57.5 µM), inactives show top-dose activity change, negative = inhibition, actives largely listed as inhibitors; actives 6.9% (n = 360,000);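 also: plate controls were vehicle for no effect and reference inhibitor for full effect; nearly all actives have a fitted effect of over 55% in size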
Target sequence (P08659 whole entry, looked up): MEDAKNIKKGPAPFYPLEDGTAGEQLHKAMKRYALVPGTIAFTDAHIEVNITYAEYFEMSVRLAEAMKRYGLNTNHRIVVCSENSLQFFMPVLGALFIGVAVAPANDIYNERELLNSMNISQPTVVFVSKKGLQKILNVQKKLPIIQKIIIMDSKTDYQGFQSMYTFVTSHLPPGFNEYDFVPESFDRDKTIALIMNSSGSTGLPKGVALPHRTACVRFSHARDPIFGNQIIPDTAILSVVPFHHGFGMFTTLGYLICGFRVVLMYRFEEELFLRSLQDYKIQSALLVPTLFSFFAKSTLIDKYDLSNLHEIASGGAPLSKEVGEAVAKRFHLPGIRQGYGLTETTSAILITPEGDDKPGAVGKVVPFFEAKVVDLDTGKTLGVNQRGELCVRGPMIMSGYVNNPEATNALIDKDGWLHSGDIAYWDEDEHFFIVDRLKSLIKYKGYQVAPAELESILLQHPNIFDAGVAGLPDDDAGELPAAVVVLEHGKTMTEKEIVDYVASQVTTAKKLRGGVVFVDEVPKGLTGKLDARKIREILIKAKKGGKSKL
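Purified P. pyralis luciferase, 10 nM final, with Km-level 10 uM D-luciferin and 10 uM ATP in 50 mM Tris acetate pH 7.5, 10 mM Mg acetate, 0.01% Tween-20, 0.05% BSA; 6-point qHTS titration about 60 µM downward; luminescence read.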
ELG1 genotoxic: induces genotoxicity in HEK293T cells with luciferase-tagged ELG1; HEK293T ELG1-luciferase reporter, luminescence, 16 h; Potency, µM (highest dose often 46 µM), for inactives: top-dose activity change, positive = activation, hits mostly activators; actives 1.3% (n = 330,000); also: % of control where 0% means no effect; nearly all actives have a fitted effect of over 60% in size
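Genotoxicity was scored as increased ELG1-luciferase reporter signal, measured by ONE-Glo luminescence (30 min, room temperature). Compound or vehicle exposure of the HEK293T reporter cells lasted 16 hr at 37°C.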
Rab9 prom act: activators of Rab9 promoter. AID 485297. actives 2.8% (n = 320,000). Potency, µM (doses to about 9.22 µM), for inactives: at the top dose activation, negative = inhibition, actives largely listed as activators. Huh7 Rab9 promoter-luciferase reporter, luminescence, 24 h; also: % of control where 0% means no effect; nearly all actives have a fitted effect of over 60% in size
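Rab9 promoter-driven luciferase in stably transfected Huh7 cells; 1500 cells/well rested 2 h, exposed to compound in DMSO for 24 h at 37 °C, 5% CO2. Luminescence read 10 min after adding luciferase reagent at ambient temperature.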
NPC1 prom act: NPC1 promoter activation. actives 2.4% (n = 320,000). Huh7 NPC1 promoter luciferase reporter, 24 h. Potency, µM (top dose mostly 9.22 µM), for the others: top-dose activation, most hits filed as activators; also: % of control where 0% means no effect; nearly all actives have a fitted effect of over 60% in size
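Readout is luciferase luminescence, reflecting NPC1 promoter activation in stably transfected Huh7 cells after 24 h compound exposure at 37 °C in reduced-serum medium with 10% FBS.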
SMN2 splice up: increases expression of the SMN2 splice variant | actives 2.8% (n = 210,000) | HEK293 SMN2-luciferase splicing reporter, luminescence, 30-36 h | Potency, µM (series often up to 46.1 µM), without a hit: top-dose activity change, positive = activation, hits mostly activators; also: % of control where 0% means no effect; nearly all actives have a fitted effect of over 55% in size
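qHTS luciferase splicing reporter: luminescence rises when SMN2 exon 7 is included in transfected HEK293 cells. Compound exposure lasted 30-36 h at 37C, with 4.5 mM final sodium butyrate as control, followed by a ONE-Glo read.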
ELG1 repair inh: inhibitors of ELG1-dependent DNA repair in HEK293T cells; HEK293T ELG1-luciferase reporter, luminescence, 16 h; DNA damage induced by 5-fluorouridine; Potency, µM (titrated, usually from 46.1 µM), inactives show top-dose activity change, negative = inhibition, usual class: inhibitors; actives 2.3% (n = 330,000); also: % is scaled to controls: 0 for no effect and ±100 for the full control effect; nearly all actives have a fitted effect of over 55% in size
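In this reporter screen, reduction of luminescence relative to DMSO vehicle indicated activity. Compounds and 5-fluorouridine were added together to 2,000 cells per well, incubated for 16 hr at 37 °C, then developed with ONE-Glo.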
Active calls of the source: *; ? = inconclusive; / = no result shown; [ ] = remark or other dose. In the library only some 9.3% were active in any assay of this set; here they are far more common. Calls follow the shape of the dose curve; as a rule, active = well fitted curve in the direction sought with a large enough effect; inconclusive = small, poorly fitted or top-dose-only effect, or another doubt; inactive = no such curve, though single readings can be large; an effect the other way counts as inactive or inconclusive. Potency is read from the fitted curve at half-maximal effect.

SMILES | FLuc modulator | ELG1 genotoxic | Rab9 prom act | NPC1 prom act | SMN2 splice up | ELG1 repair inh
O=C(Nc1ccc(F)cc1)c1ccc2c(=O)n3c(nc2c1)CCCCC3 | 13µM* | ? | 4.5µM* | 3.2µM* | / | ?
CCOC(=O)c1ccccc1NC(=O)CN1CCCN(Cc2cc(C)ccc2C)S1(=O)=O | 0% | / | / | / | / | /
Cc1cccc(CNC(=O)c2ccc3nc(-c4ccccc4)c(-c4ccccc4)nc3c2)c1 | -18% | / | / | / | 4% | /
Cc1ccc(S(=O)(=O)N2CCOCC2)cc1C(=O)OC1CCOC1=O (configuration not stated) | -1% | -2% | -3% | 0% | / | 2%
Clc1ccc(Cl)c(OCc2cc(-c3ccccc3Cl)on2)c1 | 11µM* | 14% | ? | ? | -3% | ?
O=C(CSc1nnnn1-c1ccccc1)NC(=O)Nc1ccc2c(c1)OCCO2 | 19µM* | ? | ? | ? | ? | ?
CCCn1c(C)cc(/C=C(\C#N)C(=O)OCC(=O)Nc2cccc(S(N)(=O)=O)c2)c1C | 3.8µM* | 5% | 25% | 14% | / | ?
CCC1CCCCN1Cc1nc(Cc2ccccc2Cl)no1 (configuration not stated) | 6% | 1% | -4% | -5% | / | 13%
CCOC(=O)c1cccc(NC(=O)CSc2nc3cccnc3n2C)c1 | -13% | -17% | -24% | -12% | -104% | 18µM*
C=CCn1c(SCC(=O)Nc2sc(C)c(C)c2C(=O)OCC)nnc1-c1sc(N)nc1C | -2% | -10% | -5% | -2% | / | 5.8µM*
CCN(C(=O)c1cccc(NC(=O)c2ccccc2)c1)C1CCCCC1 | 1% | -1% | -2% | -3% | / | -1%
O=C(CSc1nncc2ccccc12)Nc1ccc(C(=O)O)cc1 | -15% | 2% | -4% | -7% | / | ?
O=C(c1cccc(C(=O)N2CCN(Cc3ccccc3)CC2)c1)N1CCN(Cc2ccccc2)CC1 | 0% | -12% | -7% | -5% | -72% | ?
O=[N+]([O-])c1cccc(-c2nc3ccc([N+](=O)[O-])cc3[nH]2)c1 | ? | -4% | 4µM* | 21% | -73% | -19%
CN(C)CCNc1ncnc2c1cnn2-c1ccc(Cl)cc1 | 7.6µM* | 21µM* | ? | 16% | 26% | ?
CC(C)c1ccc(NC(=O)Cc2ccc(NC3=NC4CS(=O)(=O)CC4S3)cc2)cc1 (configuration not stated) | 21µM* | 13% | 19% | 2% | / | ?
Cc1ccc(NC(=O)Cc2nnc(SCC(=O)Nc3ccccc3)n2C)cc1 | 19µM* | 0% | -6% | 1% | 5% | 9%
N/C(=N\OC(=O)Cc1ccc(Cl)cc1)c1ccccn1 | 9.5µM* | 16µM* | 28% | 29% | 12% | ?
COc1ccccc1C(=O)NNC(=O)c1cccc(C)c1 | 12µM* | ? | ? | ? | / | ?
O=[N+]([O-])c1ccc2nc(-c3ccccc3)[nH]c2c1 | 5.4µM* | ? | 2.5µM* | 2.8µM* | 7.1µM* | ?
CCOC(=O)c1cnc2c(ccc3ccccc32)c1NCCO | ? | 3% | 13% | 1% | -6% | ?
O=C(CSc1ccc2ccccc2n1)NCc1ccc2c(c1)OCO2 | ? | 0% | -7% | -5% | -21% | -5%
CC(=O)Nc1ccc(NC(=O)C(C)OC(=O)/C(C#N)=C/c2ccc(N(C)C)cc2)cc1 (configuration not stated) | 9.5µM* | 18µM* | ? | 28% | / | ?
Cc1ccc(C(=O)C(C)OC(=O)c2cc(=O)[nH]c3ccccc23)cc1 (configuration not stated) | 1% | 5% | -9% | -2% | / | 29%
Cc1ccccc1NC(=O)N1CCc2ccccc2C1 | ? | ? | 27% | 19% | ? | ?
SMILES | FLuc modulator | ELG1 genotoxic | Rab9 prom act | NPC1 prom act | SMN2 splice up | ELG1 repair inh
COC(=O)c1[nH]c2ccccc2c1NC(=O)c1ccccc1[N+](=O)[O-] | 0% | 2% | -2% | 2% | -8% | 3%
Cc1cc(C)c2nc(NC(=O)C3CSC4(C)CCC(=O)N34)sc2c1 (configuration not stated) | ? | -1% | -17% | -19% | / | 13%
CCOc1ccc(/C=C2\SC(=S)N(CCCC(=O)NCCCN3CCOCC3)C2=O)cc1 | 9.5µM* | -16% | -37% | -34% | / | 8%
CCN(CC)CCNC(=O)CNC(=O)c1nn(-c2ccc(OC)c(OC)c2)c(=O)c2ccccc12 | 6% | 1% | 29% | -1% | / | 14%
N/C(=N\OC(=O)CC1CCCCC1)c1ccncc1 | 19µM* | 8% | 1% | 0% | / | ?
COc1cc(C(=O)Nc2cc(C)c(OCC(=O)N3CCOCC3)c(C)c2)cc(OC)c1OC | 4% | 9% | 2% | -4% | / | 14%
N#Cc1ccc(CO/N=C/c2ccccc2)cc1 | 24µM* | ? | ? | ? | ? | ?
CCOc1ccc(NC(=O)COC(=O)CNC(=O)c2ccc(-c3ccccc3)cc2)cc1 | ? | 0% | 2% | 0% | / | 0%
Cc1ccc(Nc2nnc(SCc3cc(=O)n4ccsc4n3)s2)c(C)c1 | -2% | 0% | 14% | -2% | -8% | -10%
COc1ccc(Nc2ncnc3c2oc2ccccc23)cc1 | 9.5µM* | 8.9µM* | 1.3µM* | 2.5µM* | 11µM* | ?
Cc1nn(C(C)C(=O)N2CCc3ccccc32)c(C)c1[N+](=O)[O-] (configuration not stated) | -1% | 1% | -3% | -2% | 3% | -20%
CCOc1ccc(Nc2nc(N)nc(CSC(=S)N3CCOCC3)n2)cc1 | ? | 5% | 29% | 2.8µM* | / | ?
CCC1C/C(=C/c2ccco2)C(=O)/C(=C/c2ccco2)C1 (configuration not stated) | -8% | 6% | 3% | 1% | -9% | ?
C=CCn1c(SCC(=O)Nc2sccc2C(N)=O)nc2sc(CC)cc2c1=O | ? | -6% | -15% | -6% | / | ?
Nc1nc2ccc(O)cc2s1 | -1% | 1% | 3% | -1% | 1% | -7%
O=C(Nc1ccc(Cl)c(-c2nc3ccccc3[nH]2)c1)c1ccc2c(c1)OCO2 | 12µM* | -3% | 0% | 8% | 6% | 21µM*
CC1CCC(NC(=O)c2ccc3c(c2)N(Cc2ccccc2F)C(=O)c2ccccc2S3=O)CC1 (configuration not stated) | -1% | / | / | / | 25% | /
Cc1ccc(C(C(=O)NCC2CCCO2)N(Cc2ccccc2)C(=O)c2ccc(-c3ccccc3)[nH]2)o1 (configuration not stated) | 1% | -6% | 5% | -4% | -8% | 16µM*
Nc1c(Cl)ncnc1N/N=C/c1ccccn1 | ? | 4.1µM* | 1% | 0% | -81% | ?
CCOn1c(=O)c(-c2cc(OC)ccc2OC)[n+]([O-])c2ccccc21 | -1% | -4% | 3% | -3% | / | 3%
CCOC(=O)Cc1csc(NC(=O)CSc2ncnc3c2cnn3-c2ccc(OC)cc2)n1 | 8.5µM* | -17% | 18% | -3% | -19% | ?
CCNC(=O)C(=O)Nc1ccc2c(c1)N(S(=O)(=O)c1cccs1)CCC2 | 2% | -7% | -1% | -8% | / | -22%
O=C(CSc1nnc2sc3ccccc3n12)c1ccco1 | 11µM* | ? | ? | 23% | 11µM* | ?
